Compound activity from PubChem.
TEAD-YAP block: TEAD-YAP interaction inhibition, primary screen, TEAD-YAP interaction inhibitor project, luminescence, HEK-TIYL cells; AID 1259422, 2018; 1.4% of 640,000 active; TEAD-Gal4/YAP UAS-luciferase luminescence; inhibition, % at 9.12 µM; in the data active = inhibition above about 32%
MITF primary: MITF inhibitors, primary screen, biochemical, AlphaScreen, human; Microphthalmia-associated transcription factor (Homo sapiens), O75030; AlphaScreen MITF homodimerization, bead proximity signal; inhibition, % at 2.6 µM; 0.91% of 650,000 active; AID 1259374, 2018; in the data active = inhibition above about 50%
Target sequence (O75030 whole entry, looked up): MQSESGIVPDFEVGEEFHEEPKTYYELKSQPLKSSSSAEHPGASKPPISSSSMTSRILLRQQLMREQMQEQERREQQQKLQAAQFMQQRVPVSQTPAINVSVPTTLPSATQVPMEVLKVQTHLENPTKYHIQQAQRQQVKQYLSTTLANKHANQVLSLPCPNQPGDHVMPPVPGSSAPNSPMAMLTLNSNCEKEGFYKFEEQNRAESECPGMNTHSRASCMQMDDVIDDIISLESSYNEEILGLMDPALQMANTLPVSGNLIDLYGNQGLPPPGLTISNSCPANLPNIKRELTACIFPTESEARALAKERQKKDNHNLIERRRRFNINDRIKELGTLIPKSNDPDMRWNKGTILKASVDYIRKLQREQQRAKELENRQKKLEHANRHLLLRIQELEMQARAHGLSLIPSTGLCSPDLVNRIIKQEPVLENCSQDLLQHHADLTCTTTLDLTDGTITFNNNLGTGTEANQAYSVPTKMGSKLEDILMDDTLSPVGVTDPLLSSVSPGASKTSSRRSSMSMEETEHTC
FBW7 activator: FBW7 E3 ligase activators, primary screen, biochemical, AlphaScreen, human; AlphaScreen FBW7–phospho-cyclin E peptide binding, activator screen; normalized activity (activation), % at 26.1 µM; 0.13% of 650,000 active; AID 1259310, 2017; in the data active = normalized activity above about 1.9%;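 note: purified mutant Fbw7 with reduced substrate affinity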
GPR151 ag: activators of human GPR151, primary screen, cell-based, PathHunter beta-arrestin, luminescence | activation, % at 11.2 µM | AID 1508602, 2020 | 1% of 650,000 active | G-protein coupled receptor 151 (Homo sapiens), Q8TDV0 | PathHunter beta-arrestin GPR151 cells; in the data active = activation above about 4.9%
A number is an active result. A selection: hits, their analogues and other compounds. The true share with any hit is near 3.5%.

Results for Cc1cccc(S(=O)(=O)N2CCN(c3ccc(-n4nc(C)c(C)c4C)nn3)CC2)c1 ?
TEAD-YAP block: inactive; MITF primary: inactive; FBW7 activator: inactive; GPR151 ag: inactive

What do the screens show for `CC(C(=O)N/N=C/c1ccccc1O)n1nnc2ccccc21` (centres undefined)?
TEAD-YAP block: inactive; MITF primary: inactive; FBW7 activator: inactive; GPR151 ag: inactive

Results for Cc1cc(O)cc(O)c1/C=N/NC(=O)c1ccc2c(c1)OCCO2 ?
TEAD-YAP block: 56; MITF primary: inactive; FBW7 activator: inactive; GPR151 ag: inactive

How did O=C(O)CCCCCNC(=O)COc1ccc(Cl)cc1Cl do in these assays?
TEAD-YAP block: 69; MITF primary: inactive; FBW7 activator: inactive; GPR151 ag: inactive

Results for COc1ccc(-n2c(=O)[nH]c3c(C(N)=O)nc(-c4ccc(C)o4)nc32)cc1 ?
TEAD-YAP block: inactive; MITF primary: inactive; FBW7 activator: inactive; GPR151 ag: inactive

How did Cc1ccc(/C=C/C(=O)Nc2nn[nH]n2)o1 do in these assays?
TEAD-YAP block: inactive; MITF primary: inactive; FBW7 activator: inactive; GPR151 ag: inactive

How did Cc1cccc2cc(CN(Cc3ccco3)C(=O)C(F)(F)F)c(=O)[nH]c12 do in these assays?
TEAD-YAP block: 61; MITF primary: inactive; FBW7 activator: inactive; GPR151 ag: inactive

Results for O=c1c(CN2CCN(c3ccccn3)CC2)coc2ccccc12 ?
TEAD-YAP block: 38; MITF primary: inactive; FBW7 activator: inactive; GPR151 ag: inactive

How did Cc1cccnc1NC(c1ccc([N+](=O)[O-])cc1)c1ccc2cccnc2c1O (centres undefined) do in these assays?
TEAD-YAP block: 70; MITF primary: inactive; FBW7 activator: inactive; GPR151 ag: inactive

How did O=C(Nc1nccs1)c1cc2c(s1)CCCC2 do in these assays?
TEAD-YAP block: 65; MITF primary: inactive; FBW7 activator: inactive; GPR151 ag: inactive

What do the screens show for `c1cc(Nc2ccc(N3CCOCC3)cc2)nc(NCc2ccc3c(c2)OCO3)n1`?
TEAD-YAP block: 38.4; MITF primary: inactive; FBW7 activator: inactive; GPR151 ag: inactive

What do the screens show for `O=C(CCC1=NS(=O)(=O)c2ccccc2N1)NCCO`?
TEAD-YAP block: inactive; MITF primary: inactive; FBW7 activator: inactive; GPR151 ag: inactive

What do the screens show for `OCCCNc1ccc2ncc(-c3ccc4c(c3)OCO4)n2n1`?
TEAD-YAP block: 61.0; MITF primary: inactive; FBW7 activator: inactive; GPR151 ag: inactive

How did O=C(O)c1ccc(N/N=C/c2cccnc2)cc1 do in these assays?
TEAD-YAP block: 33; MITF primary: inactive; FBW7 activator: inactive; GPR151 ag: inactive

Results for CCOC(=O)C1CCCN(C(=O)C2CCCN(S(C)(=O)=O)C2)C1 (centres undefined) ?
TEAD-YAP block: inactive; MITF primary: inactive; FBW7 activator: inactive; GPR151 ag: inactive

Results for CCCc1cc(=O)[nH]c(SCC(=O)Nc2ccc(C)cc2)n1 ?
TEAD-YAP block: inactive; MITF primary: inactive; FBW7 activator: inactive; GPR151 ag: inactive

What do the screens show for `O=C(Nc1ccccc1)N1CCCN(Cc2ccc(F)cc2)C1`?
TEAD-YAP block: inactive; MITF primary: inactive; FBW7 activator: inactive; GPR151 ag: inactive

Results for Nc1oncc1-c1ccc(NC(=O)C2COc3ccc(F)cc3C2)cc1 (centres undefined) ?
TEAD-YAP block: 49.6; MITF primary: inactive; FBW7 activator: inactive; GPR151 ag: inactive

How did CC(=O)Nc1ccc(Nc2nc(NCCN3CCOCC3)nc3c2ncn3-c2ccsc2)cc1 do in these assays?
TEAD-YAP block: 51; MITF primary: inactive; FBW7 activator: inactive; GPR151 ag: inactive

How did COC1(OC)N=C(N)C2(C#N)C(c3ccc4c(c3)OCO4)C12C#N (centres undefined) do in these assays?
TEAD-YAP block: inactive; MITF primary: inactive; FBW7 activator: inactive; GPR151 ag: inactive

How did CCOC(=O)C1=c2s/c(=C/c3ccccc3Br)c(=O)n2C(N)=C(C#N)C1c1ccccc1Br (centres undefined) do in these assays?
TEAD-YAP block: inactive; MITF primary: inactive; FBW7 activator: inactive; GPR151 ag: inactive

What do the screens show for `C=CCN(c1ccccc1)S(=O)(=O)c1ccc(F)c(C(=O)Nc2ccc(C(C)C)cc2)c1`?
TEAD-YAP block: 36; MITF primary: inactive; FBW7 activator: inactive; GPR151 ag: inactive

What do the screens show for `CCOC(=O)C1=C(C)N(c2ccc(Br)cc2)C(=O)/C1=C\c1cccs1`?
TEAD-YAP block: inactive; MITF primary: inactive; FBW7 activator: inactive; GPR151 ag: inactive

How did Cc1ncn(-c2ccc(Nc3ncc4cccc(-c5ccncc5)c4n3)cc2)n1 do in these assays?
TEAD-YAP block: 45; MITF primary: inactive; FBW7 activator: inactive; GPR151 ag: inactive

How did CC(C)n1cnc2c(NCc3nc4ccccc4[nH]3)nc(-c3ccc(N4CCOCC4)nc3)nc21 do in these assays?
TEAD-YAP block: 70; MITF primary: inactive; FBW7 activator: inactive; GPR151 ag: inactive

How did CCOc1ccc2nc(NC(=O)c3ccc(OCC(C)C)cc3)sc2c1 do in these assays?
TEAD-YAP block: inactive; MITF primary: inactive; FBW7 activator: inactive; GPR151 ag: inactive

How did CN(C)N1C(N)=C(C#N)C(c2ccccc2Cl)C2=C1CC(c1ccccc1)CC2=O (centres undefined) do in these assays?
TEAD-YAP block: 38.6; MITF primary: inactive; FBW7 activator: inactive; GPR151 ag: inactive

What do the screens show for `CC(=O)Nc1ccc(Nc2ccnc(Cl)n2)cc1`?
TEAD-YAP block: inactive; MITF primary: inactive; FBW7 activator: inactive; GPR151 ag: inactive

Results for CCOCCCNC(=O)c1ccc2c(c1)N=C(CC)c1ccccc1S2 ?
TEAD-YAP block: 58; MITF primary: inactive; FBW7 activator: inactive; GPR151 ag: inactive

How did Cc1cc(N)n(-c2nc(C)nc3sc4c(c23)CCC(C)C4)n1 (centres undefined) do in these assays?
TEAD-YAP block: inactive; MITF primary: inactive; FBW7 activator: inactive; GPR151 ag: inactive

What do the screens show for `O=C(NC1CCC1)c1cc(COc2cccc3cnccc23)on1`?
TEAD-YAP block: inactive; MITF primary: inactive; FBW7 activator: inactive; GPR151 ag: inactive

What do the screens show for `CCOCCCNC(=O)c1ccc2c(c1)N=C(C)c1cc(C)ccc1S2`?
TEAD-YAP block: 68; MITF primary: inactive; FBW7 activator: inactive; GPR151 ag: inactive

What do the screens show for `O=C(Nc1ccccc1NC(=O)c1ccccn1)Nc1c(F)cccc1F`?
TEAD-YAP block: inactive; MITF primary: inactive; FBW7 activator: inactive; GPR151 ag: inactive

Results for O=C1CC(c2ccc3c(c2)OCCO3)Oc2ccc([N+](=O)[O-])cc21 (centres undefined) ?
TEAD-YAP block: 52.0; MITF primary: inactive; FBW7 activator: inactive; GPR151 ag: inactive

Results for COC(=O)c1ccc2c(c1)C1C=CCC1C(c1ccc(F)cc1)N2 (centres undefined) ?
TEAD-YAP block: inactive; MITF primary: inactive; FBW7 activator: inactive; GPR151 ag: inactive
